In article PMC5700166 one finds binding signal data, which are given here for 10 sequences.

What all share (assay): protein-binding microarray (PBM); PBM: ~300 nM protein, 6 mM HEPES pH 7.8, 80 mM KCl, 0.5 mM EDTA, 0.5 mM EGTA, 6% glycerol, 35 ng/ul poly-dIdC, 1% milk, 1 h, room temperature; Ap Aiptasia and Nv Nematostella (sea anemones) / Co Capsaspora / Aq Amphimedon (sponge) / Dm Drosophila / Hu human; RHD is the Rel homology domain; high values mean tight binding
Holding throughout (details): dsDNA, one strand shown

For one assay, the target named is T1, GST-Ap-NF-kB RHD (Exaiptasia pallida (Aiptasia), UniProt A0A913YAJ5 2-422).
T1 sequence: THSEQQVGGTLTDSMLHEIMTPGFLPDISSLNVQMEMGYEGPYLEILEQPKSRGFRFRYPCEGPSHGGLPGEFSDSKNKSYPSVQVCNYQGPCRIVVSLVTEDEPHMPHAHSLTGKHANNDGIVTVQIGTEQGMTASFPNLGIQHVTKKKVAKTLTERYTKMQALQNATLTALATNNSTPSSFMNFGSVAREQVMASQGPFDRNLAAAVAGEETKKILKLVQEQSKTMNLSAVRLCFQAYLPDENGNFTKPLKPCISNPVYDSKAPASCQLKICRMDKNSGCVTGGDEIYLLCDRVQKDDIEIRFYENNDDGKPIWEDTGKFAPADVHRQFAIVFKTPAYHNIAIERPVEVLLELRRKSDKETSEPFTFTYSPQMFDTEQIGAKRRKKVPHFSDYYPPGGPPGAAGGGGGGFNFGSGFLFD

The target in assay [1] is T2, GST-Nv-NF-kB (Cys allele) (Nematostella vectensis, UniProt E5G601 2-411).
T2 sequence: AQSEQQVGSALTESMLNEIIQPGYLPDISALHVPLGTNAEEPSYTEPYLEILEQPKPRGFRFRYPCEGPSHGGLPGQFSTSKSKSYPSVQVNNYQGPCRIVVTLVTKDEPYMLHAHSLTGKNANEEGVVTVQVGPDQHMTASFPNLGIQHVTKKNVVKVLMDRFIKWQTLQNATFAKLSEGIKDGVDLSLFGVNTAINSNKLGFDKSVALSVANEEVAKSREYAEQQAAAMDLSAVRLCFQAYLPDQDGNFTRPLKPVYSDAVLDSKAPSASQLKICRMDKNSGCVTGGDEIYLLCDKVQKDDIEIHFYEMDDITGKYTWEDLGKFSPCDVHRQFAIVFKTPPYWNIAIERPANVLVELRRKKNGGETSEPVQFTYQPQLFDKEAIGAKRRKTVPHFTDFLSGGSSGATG

Assay [2] deals with T3, GST-Nv-NF-kB (Ser allele) (Nematostella vectensis, UniProt A7UNT2 2-411).
T3 sequence: T2 sequence with Q21R, C66S, S207N, E215Q, V217A, E225K, A268E, D399E

The target in a further assay is T4, GST-Co-NF-kB (Capsaspora owczarzaki, UniProt F1ARL5 200-546).
T4 sequence: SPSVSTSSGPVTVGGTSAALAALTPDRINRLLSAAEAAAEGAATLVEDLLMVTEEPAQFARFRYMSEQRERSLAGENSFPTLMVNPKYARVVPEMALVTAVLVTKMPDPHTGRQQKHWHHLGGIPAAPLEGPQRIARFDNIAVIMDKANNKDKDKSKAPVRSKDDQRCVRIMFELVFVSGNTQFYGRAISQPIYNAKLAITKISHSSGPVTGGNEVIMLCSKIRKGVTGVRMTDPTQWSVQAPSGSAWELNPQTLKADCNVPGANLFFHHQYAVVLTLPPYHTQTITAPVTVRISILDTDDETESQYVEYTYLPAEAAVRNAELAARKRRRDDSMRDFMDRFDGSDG

A further assay deals with T5, GST-Dm-Relish (Drosophila melanogaster, UniProt Q94527 99-473).
T5 sequence: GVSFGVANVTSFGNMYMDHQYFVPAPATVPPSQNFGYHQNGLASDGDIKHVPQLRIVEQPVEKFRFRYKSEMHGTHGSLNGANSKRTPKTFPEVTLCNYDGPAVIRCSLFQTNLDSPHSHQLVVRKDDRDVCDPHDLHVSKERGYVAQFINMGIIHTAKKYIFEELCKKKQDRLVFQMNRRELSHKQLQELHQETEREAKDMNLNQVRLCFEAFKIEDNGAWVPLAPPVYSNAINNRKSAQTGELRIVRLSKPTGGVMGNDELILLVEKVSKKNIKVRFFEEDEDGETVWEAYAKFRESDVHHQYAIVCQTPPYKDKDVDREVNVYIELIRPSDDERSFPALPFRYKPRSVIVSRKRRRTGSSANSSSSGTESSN

The target of a further assay is T6, GST-Aq-NF-kB (Amphimedon queenslandica, UniProt A9Y5G7 2-389).
T6 sequence: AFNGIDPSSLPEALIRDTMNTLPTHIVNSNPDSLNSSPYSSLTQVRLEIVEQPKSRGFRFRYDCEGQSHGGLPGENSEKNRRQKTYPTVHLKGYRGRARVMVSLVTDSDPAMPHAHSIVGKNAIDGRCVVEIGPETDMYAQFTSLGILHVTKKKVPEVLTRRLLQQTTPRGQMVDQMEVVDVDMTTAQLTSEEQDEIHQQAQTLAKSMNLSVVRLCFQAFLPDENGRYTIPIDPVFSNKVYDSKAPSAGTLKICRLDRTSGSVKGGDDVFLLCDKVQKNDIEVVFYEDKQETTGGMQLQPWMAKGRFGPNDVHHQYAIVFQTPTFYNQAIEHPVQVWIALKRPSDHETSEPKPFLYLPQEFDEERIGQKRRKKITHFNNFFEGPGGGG

The next assay has as its target GST-Hu-p50 (Homo sapiens, UniProt P19838 7-356).

Changes are numbered by the printed parent chain.

Sequence of GST-Hu-p50 (P19838 7-356): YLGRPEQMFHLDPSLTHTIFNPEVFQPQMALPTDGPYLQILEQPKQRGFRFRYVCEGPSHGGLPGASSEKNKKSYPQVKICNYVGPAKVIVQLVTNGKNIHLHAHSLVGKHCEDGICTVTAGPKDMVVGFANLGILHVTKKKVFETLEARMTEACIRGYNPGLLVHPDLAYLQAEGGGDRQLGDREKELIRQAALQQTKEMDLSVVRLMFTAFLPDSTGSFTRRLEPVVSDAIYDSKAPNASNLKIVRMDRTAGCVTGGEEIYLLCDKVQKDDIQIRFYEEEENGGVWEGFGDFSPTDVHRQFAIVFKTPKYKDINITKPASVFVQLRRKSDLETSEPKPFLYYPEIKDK

Take “CCGATTAACATCAGGGCATCCCCTGATGTTAATCGGGTCTTGATTCGCTTGACGCTGCTG”: the binding signal stood at 7.7 z-score with GST-Ap-NF-kB RHD; 8.03 z-score in assay [1]; 5.95 z-score in assay [2]; 2.46 z-score in the assay with GST-Co-NF-kB; 9.13 z-score with GST-Dm-Relish; 8.18 z-score with GST-Aq-NF-kB. The same sequence showed a binding signal with GST-Hu-p50 of 5.52 z-score.

Regarding “CCGATTAACATCAGGGAAATCCATGATGTTAATCGGGTCTTGATTCGCTTGACGCTGCTG”, the binding signal came out at 4.11 z-score with GST-Ap-NF-kB RHD; 5.43 z-score in assay [1]; 5.07 z-score in assay [2]; 3.28 z-score in the assay with GST-Co-NF-kB; 5.65 z-score with GST-Dm-Relish; 5.63 z-score in the assay with GST-Aq-NF-kB. The binding signal with GST-Hu-p50 amounted to 3.96 z-score.

Take “CCGATTAACATCAGAGTTTCCCCTGATGTTAATCGGGTCTTGATTCGCTTGACGCTGCTG”: the binding signal in the assay with GST-Ap-NF-kB RHD was 7.08 z-score; in assay [1], 8.35 z-score; in assay [2], 9.96 z-score; with GST-Co-NF-kB, 7.72 z-score; in the assay with GST-Dm-Relish, 4.61 z-score; in the assay with GST-Aq-NF-kB it was 6.33 z-score. In the assay with GST-Hu-p50, this sequence yielded a binding signal of 6.14 z-score.

For the sequence “CCGATTAACATCAGGGGATTTTATGATGTTAATCGGGTCTTGATTCGCTTGACGCTGCTG”, the binding signal in the assay with GST-Ap-NF-kB RHD is 10.4 z-score; in assay [1], 11.7 z-score; in assay [2] it was 12.7 z-score; in the assay with GST-Co-NF-kB, 4.81 z-score; with GST-Dm-Relish, 9.55 z-score; with GST-Aq-NF-kB it was 8.66 z-score. The sequence also had a binding signal with GST-Hu-p50 of 8.09 z-score.

As for “CCGATTAACATCAAAATTTCCCTTGATGTTAATCGGGTCTTGATTCGCTTGACGCTGCTG”, the binding signal with GST-Ap-NF-kB RHD came out at 5.11 z-score; in assay [1] it was 8.26 z-score; in assay [2] it was 7.99 z-score; in the assay with GST-Co-NF-kB, 5.01 z-score; with GST-Dm-Relish it was 4.81 z-score; in the assay with GST-Aq-NF-kB, 7.6 z-score. Further, the binding signal in the assay with GST-Hu-p50 was 5.41 z-score.

In the case of “CCGATTAACATCAAGGAATCCCCTGATGTTAATCGGGTCTTGATTCGCTTGACGCTGCTG”, the binding signal with GST-Ap-NF-kB RHD stood at 9.79 z-score; in assay [1] it was 9.72 z-score; in assay [2] it was 10.4 z-score; with GST-Co-NF-kB, 3.63 z-score; with GST-Dm-Relish it was 10.1 z-score; in the assay with GST-Aq-NF-kB it was 7.6 z-score. Also, the binding signal in the assay with GST-Hu-p50 came out at 7.1 z-score.

In the case of “CCGATTAACATCAGGGGCGTTTATGATGTTAATCGGGTCTTGATTCGCTTGACGCTGCTG”, the binding signal in the assay with GST-Ap-NF-kB RHD was 3.36 z-score; in assay [1], 3.44 z-score; in assay [2], 3.2 z-score; with GST-Co-NF-kB, 1.35 z-score; with GST-Dm-Relish it was 2.1 z-score; in the assay with GST-Aq-NF-kB it was 3.54 z-score. The sequence further returned a binding signal with GST-Hu-p50 of 3.71 z-score.

With “CCGATTAACATCAAAAGTACCCCTGATGTTAATCGGGTCTTGATTCGCTTGACGCTGCTG”, the binding signal with GST-Ap-NF-kB RHD turned out to be 4.78 z-score; in assay [1], 4.21 z-score; in assay [2] it was 6.09 z-score; with GST-Co-NF-kB, 5.19 z-score; with GST-Dm-Relish, 7.17 z-score; in the assay with GST-Aq-NF-kB, 4.81 z-score. For the same sequence, the binding signal with GST-Hu-p50 was determined as 4.42 z-score.

Turning to “CCGATTAACATCAGGGGAAGTTATGATGTTAATCGGGTCTTGATTCGCTTGACGCTGCTG”, the binding signal with GST-Ap-NF-kB RHD was determined as 7.14 z-score; in assay [1], 9.1 z-score; in assay [2], 9.37 z-score; in the assay with GST-Co-NF-kB it was 7.7 z-score; with GST-Dm-Relish, 7.34 z-score; with GST-Aq-NF-kB, 7.08 z-score. This sequence came in with a binding signal with GST-Hu-p50 of 6.64 z-score.

Consider “CCGATTAACATCAGGGAAAGTTATGATGTTAATCGGGTCTTGATTCGCTTGACGCTGCTG”, for which the binding signal with GST-Ap-NF-kB RHD came out at 3.92 z-score; in assay [1], 6.93 z-score; in assay [2] it was 6.19 z-score; in the assay with GST-Co-NF-kB, 4.08 z-score; with GST-Dm-Relish, 2.29 z-score; with GST-Aq-NF-kB it was 6.81 z-score. The sequence further showed a binding signal with GST-Hu-p50 of 4.76 z-score.
